Measurements from a collection of fitness landscapes (doi:10.1016/j.celrep.2020.107928).
In all, about 81,000 sequences were measured (“one-hybrid fitness for binding NBS DNA”: median about -0.1, highest 2% from about 0.36 on). The entries come from a sample that favours the highest values as a whole.

B1: Caulobacter ParB omega fusion; a variant is named by its letters at X, in order, B8GW30 (parent)
chain: MESVVVGEPGMSEGRRGLGRGLSALLGEVDAAPAQAPGEQLGGSREAPIEILQRNPDQPRRTFREEDLEDLSNSIREKGVLQPILVRPSPDTAGEYQIVAGERAWRAAQRAGLKTVPIMVRELDDLAVLEIGIIENVQRADLNVLEEALSYKVLMEKFERTQENIAQTIGKSXSHVANXMRLLXLPDEVQSYLVSGELTAXHARAIAAAADPVALAKQIIEGGLSVRETEALARKAPNLSAGKSKGGRPPRVKDTDTQALESDLSSVLGLDVSIDHRGSTGTLTITYATLEQLDDLCNRLTRGI

Variants of: B1
Assay: one-hybrid fitness for binding NBS DNA (the Noc-binding site; scaled: cognate 1, non-cognate 0); higher = stronger binding
Conditions: with NBS DNA site
In short: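 On M9-minus-histidine containing 0.1 mM IPTG and 5 mM 3-AT, E. coli USO cells with a HIS3 reporter, site 19 bp from the promoter, grew 48 hours at 37°C to select Caulobacter ParB libraries randomised at four specificity codons. Plasmids from before and after were Illumina-sequenced, with three replicate libraries pooled and variants under 10 reads left out. Fitness is the log change in variant-to-wild-type read ratio, rescaled against cognate and non-cognate.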

Variant	one-hybrid fitness for binding NBS DNA
YEPF	≤ 0.2
HTTL	≤ 0.2
YPNR	≤ 0.2
EHEC	≤ 0.2
THMK	≤ 0.2
KCHR	≤ 0.2
DRQR	≤ 0.2
KPGR	≤ 0.2
KCGR	≤ 0.2
KRHR	0.616
KCQR	≤ 0.2
KSHR	≤ 0.2
KRGR	0.557
KRQR	0.552
KRWR	0.578
KSWR	≤ 0.2
KPWR	≤ 0.2
NSRQ	≤ 0.2
TYKN	≤ 0.2
HHDR	≤ 0.2
DNHG	≤ 0.2
KRLR	0.456
KSER	≤ 0.2
KCLR	≤ 0.2

Variant	one-hybrid fitness for binding NBS DNA
DRLR	≤ 0.2
KRNR	0.661
KRDR	0.336
KCSR	≤ 0.2
KCER	≤ 0.2
KCNR	0.223
KRSR	0.561
KRER	0.368
NRSR	≤ 0.2
IRGF	≤ 0.2
RLMT	0.335
QCPH	≤ 0.2
TMHT	≤ 0.2
KCIR	≤ 0.2
KRRK	0.319
KCCR	≤ 0.2
KCYR	≤ 0.2
KRIR	0.378
KRYR	0.545
NRCR	≤ 0.2
KPYR	≤ 0.2
KRRR	0.787
KRRD	≤ 0.2
KRCR	0.55

Variant	one-hybrid fitness for binding NBS DNA
KRPR	0.239
GERG	≤ 0.2
HQHR	≤ 0.2
VMTL	≤ 0.2
CRHA	≤ 0.2
HMKG	≤ 0.2
THLW	≤ 0.2
GMMA	≤ 0.2
QTRE	0.405
QRYE	0.207
QCKE	0.297
QTDE	≤ 0.2
QRKE	0.368
QTKE	0.378
QTYE	≤ 0.2
QTVE	≤ 0.2
QCRE	0.369
QRVE	≤ 0.2
QPRE	≤ 0.2
QSRE	0.22
DNPC	≤ 0.2
TLCS	≤ 0.2
AKQC	≤ 0.2
YPSA	≤ 0.2

Variant	one-hybrid fitness for binding NBS DNA
VEHK	≤ 0.2
IPPG	≤ 0.2
NQDG	≤ 0.2
HSKR	≤ 0.2
CSCG	≤ 0.2
RDNI	≤ 0.2
RVSN	≤ 0.2
RVSR	0.439
RVSH	≤ 0.2
RVSP	≤ 0.2
RVST	0.463
RVSF	≤ 0.2
RVSS	0.39
RVSD	≤ 0.2
RVSC	≤ 0.2
TKDA	≤ 0.2
NVIT	≤ 0.2
NCKE	≤ 0.2
GYMR	≤ 0.2
VACG	≤ 0.2
GAQH	≤ 0.2
LKVD	≤ 0.2
RKFK	≤ 0.2
RPFR	≤ 0.2

Variant	one-hybrid fitness for binding NBS DNA
RKAR	0.597
RKFR	0.443
RKAH	0.322
RCFR	0.376
RKAN	≤ 0.2
RKFQ	≤ 0.2
RFFR	≤ 0.2
PSEM	≤ 0.2
VQGT	≤ 0.2
EMAT	≤ 0.2
MADF	≤ 0.2
PISS	≤ 0.2
CTLV	≤ 0.2
YGYV	≤ 0.2
RTKC	0.31
RTKT	0.724
RTVK	≤ 0.2
RTKQ	0.356
RTVD	≤ 0.2
RTVT	0.393
EDMY	≤ 0.2
WWLN	≤ 0.2
RCEN	≤ 0.2
DHID	≤ 0.2

Variant	one-hybrid fitness for binding NBS DNA
PMHC	≤ 0.2
TEPL	≤ 0.2
PAKT	≤ 0.2
PFVA	≤ 0.2
GVMR	≤ 0.2
QQKT	0.811
KQKT	0.222
QQVT	0.393
QQVN	≤ 0.2
QQKF	0.356
QQVP	≤ 0.2
DFWV	≤ 0.2
PKQR	≤ 0.2
TNGR	≤ 0.2
DAAG	≤ 0.2
CWHR	≤ 0.2
QAGN	≤ 0.2
QAGS	0.342
QTGY	0.312
QTGQ	0.27
QLGS	0.322
QLGT	0.369
QLGH	≤ 0.2
QSGN	≤ 0.2

Variant	one-hybrid fitness for binding NBS DNA
QTGT	0.64
QAGT	0.37
QSGT	0.385
QSGD	≤ 0.2
DRLC	≤ 0.2
AHIW	≤ 0.2
CMMG	≤ 0.2
SQTP	≤ 0.2
CRSF	≤ 0.2
KPEL	≤ 0.2
QHGS	0.343
QHGP	≤ 0.2
QIGT	0.331
QCGT	0.558
QPGT	≤ 0.2
QHGT	0.385
LTNG	≤ 0.2
SHCL	≤ 0.2
DTQK	≤ 0.2
GMQY	≤ 0.2
SYPN	≤ 0.2
QRPD	≤ 0.2
QRPP	≤ 0.2
QRIH	0.335

Variant	one-hybrid fitness for binding NBS DNA
QRIN	≤ 0.2
QRIS	0.546
QRPS	0.461
TLDA	≤ 0.2
VTHW	≤ 0.2
PTMM	≤ 0.2
REHM	≤ 0.2
TEDC	≤ 0.2
MFLM	≤ 0.2
WPQL	≤ 0.2
QDTP	≤ 0.2
SAMV	≤ 0.2
RPKA	≤ 0.2
RKWA	0.249
RKVA	≤ 0.2
RFKA	≤ 0.2
RTPA	≤ 0.2
RCKA	0.423
RIKA	0.327
RTVA	≤ 0.2
RSKA	0.343
RKKA	0.514
RRKA	0.712
RTKA	0.479

Variant	one-hybrid fitness for binding NBS DNA
VDGR	≤ 0.2
KWPI	≤ 0.2
RNIK	≤ 0.2
VKTS	≤ 0.2
LYFR	≤ 0.2
CLSP	≤ 0.2
QWKS	≤ 0.2
SAIE	≤ 0.2
RRVA	0.571
RSVA	≤ 0.2
RCVA	≤ 0.2
SFPF	≤ 0.2
CLCS	≤ 0.2
HDRG	≤ 0.2
PCMM	≤ 0.2
QADS	≤ 0.2
QSDS	≤ 0.2
QMNS	0.458
QHNN	≤ 0.2
QMNP	≤ 0.2
QANP	≤ 0.2
QMDS	≤ 0.2
QSNS	0.421
QANS	0.392

Variant	one-hybrid fitness for binding NBS DNA
QSNH	0.273
QHDS	≤ 0.2
QHNS	0.419
KNIF	≤ 0.2
WQYS	≤ 0.2
YNRS	≤ 0.2
VAGY	≤ 0.2
ITFA	≤ 0.2
TSRF	≤ 0.2
KQID	≤ 0.2
QLNS	0.385
QLNP	≤ 0.2
QINS	0.329
QLDS	≤ 0.2
QPNS	≤ 0.2
QCNS	0.534
CAVL	≤ 0.2
QPVQ	0.598
QSKQ	0.351
QRVQ	0.511
QRKQ	0.492
QPKQ	≤ 0.2
QSVQ	0.291
QRPQ	≤ 0.2

Variant	one-hybrid fitness for binding NBS DNA
QWKF	≤ 0.2
LTYT	≤ 0.2
THMS	≤ 0.2
QFPN	≤ 0.2
GTPY	≤ 0.2
EAGR	≤ 0.2
MHRT	≤ 0.2
RVTH	≤ 0.2
RVTD	≤ 0.2
RVTR	0.429
RVTP	≤ 0.2
RVTN	≤ 0.2
RVTT	0.449
RVTM	≤ 0.2
RVTS	0.392
RVTY	≤ 0.2
LTHY	≤ 0.2
RNVL	≤ 0.2
GFEG	≤ 0.2
DLLN	≤ 0.2
QAHR	0.541
QAGR	0.525
QAGD	≤ 0.2
QAHD	≤ 0.2

Variant	one-hybrid fitness for binding NBS DNA
QAGH	≤ 0.2
QAHQ	≤ 0.2
QAPR	0.275
QAYR	0.464
MAYR	≤ 0.2
MARR	0.414
QAIR	0.308
MARN	≤ 0.2
PHID	≤ 0.2
SLRF	≤ 0.2
CMGR	≤ 0.2
NAWR	≤ 0.2
STPW	≤ 0.2
CRAL	≤ 0.2
FGKT	≤ 0.2
GADW	≤ 0.2
KKET	≤ 0.2
MDLY	≤ 0.2
QARR	0.973
QARP	0.24
QARD	0.23
AKDS	≤ 0.2
LERS	≤ 0.2
RCKQ	0.254

Variant	one-hybrid fitness for binding NBS DNA
RRVQ	0.428
RCVQ	0.215
RPVQ	0.397
RFVQ	≤ 0.2
RRDQ	0.241
RRRQ	0.401
RKVQ	≤ 0.2
RSVQ	≤ 0.2
RRYQ	0.207
RSKQ	≤ 0.2
RRKQ	0.436
GWHC	≤ 0.2
VAYS	≤ 0.2
MTCD	≤ 0.2
DSMI	≤ 0.2
KMGG	≤ 0.2
CFTM	≤ 0.2
YTCL	≤ 0.2
